Source: PubChem (National Center for Advancing Translational Sciences (NCATS))
DT40 TDP1 CPT: DT40-hTDP1 cell growth loss with CPT; chicken DT40 Tdp1-/-;hTDP1 cells + 20 nM CPT, ATP luminescence, 48 h; Potency, µM (top dose mostly 46.2 µM), for inactives: at the highest dose activity change, negative = growth inhibition, usual class: inhibitors; 420,000 compounds, 12% hits; note: % is set by controls: 0 for no effect and ±100 for the full control effect; nearly all actives have a fitted effect of over 55% in size
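Chicken DT40 Tdp1-/- cells complemented with human TDP1, 400 cells/well, exposed to compounds plus 20 nM camptothecin for at least 48 h at 37 C; viability read as ATP content by CellTiter-Glo luminescence.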
TGFb inhibitor: TGF-b pathway inhibition. Potency, µM (highest dose often 46.1 µM), inactives show top-dose activity, negative = inhibition, actives largely listed as inhibitors. AID 588855. 410,000 compounds, 1.2% hits. HepG2 CAGA-GFP TGF-b/SMAD3 reporter, GFP fluorescence, 18 h; TGF-beta stimulated, 500 pg/mL final; note: % is set by controls: 0 for no effect and ±100 for the full control effect; nearly all actives have a fitted effect of over 65% in size
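First, reporter cells (HEPG2 CAGA-GFP) rested 2 h at 37 degrees C. Next, compounds were pinned in and TGF-beta added to 500 pg/mL final. After 18 h, GFP was imaged per cell and summed per well.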
HT1080-NT tox: kills 2HG-producing HT-1080-NT fibrosarcoma cells; HT-1080-NT fibrosarcoma viability, CellTiter-Glo ATP luminescence, 48 h; Potency, µM (series often up to 46.1 µM), inactives show at the highest dose activity, negative = less viability, usual class: cytotoxic; 360,000 compounds, 1.6% hits;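 note: NT is the 2HG producing partner of a matched IDH1 knockdown line; 0% = DMSO-treated cells and -100% = media-only wells without cells; nearly all actives have a fitted effect of over 55% in size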
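HT-1080-NT fibrosarcoma cells (2HG-overproducing), 750 cells/well in RPMI with 5% FBS, dosed after 2 h and incubated 48 h at 37C. CellTiter-Glo luminescence normalized to DMSO and no-cell wells; concentration-response curves fitted and classed.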
HT1080 IDH1KD tx: toxicity to HT-1080 IDH1 knockdown cells (counter line); HT-1080 IDH1 knockdown viability, ATP luminescence, 48 h; Potency, µM (doses to about 46.1 µM), for inactives: at the highest dose activity, negative = toxicity, actives largely listed as cytotoxic; 360,000 compounds, 2% hits; AID 686971;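 note: 0% = DMSO wells and -100% = cell-free medium wells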
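After a 2 h attachment period, IDH1KD HT-1080 cells took pin-transferred compound for 48 h at 37 °C; ATP-based luminescence after 10 min room-temperature reagent incubation reported viability.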
TDP1 cell noCPT: qHTS for Inhibitors of human tyrosyl-DNA phosphodiesterase 1 (TDP1): qHTS in cells in absence of CPT | Potency, µM (highest dose often 46.2 µM), without a hit: top-dose activity change, negative = growth inhibition, actives largely listed as inhibitors | 420,000 compounds, 15% hits | DT40 Tdp1-/- hTDP1 cells, no CPT, ATP luminescence, 48 h; note: % is set by controls: 0 for no effect and ±100 for the full control effect; nearly all actives have a fitted effect of over 55% in size
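Seeded 400 DT40-hTDP1 cells/well (vehicle DMSO, no 20 nM CPT); pinned compounds; ≥48 hr at 37 °C; CellTiter-Glo luminescence as viability measure.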
HepG2 viability: kills HepG2 cells in TGF-b inhibitor counter-screen; HepG2 CAGA-GFP viability, ATP luminescence, 18 h; Potency, µM (series often up to 46.1 µM), for inactives: at the top dose activity change, negative = cytotoxicity, most hits filed as cytotoxic; 410,000 compounds, 0.76% hits; AID 588856
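HepG2 CAGA-GFP cells (1000/well, DMEM with 1% FBS) received compound, then TGF-beta at 500 pg/mL final, and were incubated 18 hours at 37 degrees C. Viability was read by CellTiter-Glo luminescence. Media-only wells were set as complete cell-killing and DMSO as no toxicity.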
Active calls of the source: *; ? = inconclusive; . = no result shown; [ ] = another dose, or the depositor's remark. Only some compounds are listed: those with a hit (about 17% of all), similar ones and a draw of the others. Calls come from the whole dose curve; as a rule, active = well fitted curve in the direction sought with a large enough effect; inconclusive = small, poorly fitted or top-dose-only effect, or another doubt; inactive = no such curve, though single readings can be large; an effect the other way counts as inactive or inconclusive. Potency is the fitted concentration of half-maximal effect.

SMILES	DT40 TDP1 CPT	TGFb inhibitor	HT1080-NT tox	HT1080 IDH1KD tx	TDP1 cell noCPT	HepG2 viability
Oc1ccc(Oc2ccc3c(C(F)(F)F)cc(C(F)(F)F)nc3n2)cc1	14.6µM*	?	-2.1%	-5.8%	18.4µM*	-84.8%
COc1cc(NC(=O)c2cc3nc(-c4ccccc4)cc(-c4ccccc4)n3n2)c(OC)cc1Cl	1.7%	-24.5%	.	.	-19.3%	-16.5%
CC1(C)CC(=O)C(C(C2=C(O)CC(C)(C)CC2=O)c2ccc(Br)s2)C(=O)C1 (configuration not stated)	13µM*	10µM*	-27.0%	?	7.31µM*	-2.6%
Cc1cc(Br)ccc1OCCNCc1ccccc1	?	?	?	?	?	-58.1%
COC(=O)c1sc(C(F)(F)F)c(-c2ccccc2)c1S(=O)(=O)N1CCOCC1	3.0%	-9.7%	-1.4%	8.3%	-4.2%	0.8%
Cc1noc(C)c1CSCC(=O)N(C)CC(=O)Nc1ccccc1C(F)(F)F	8.7%	-11.4%	8.6%	-2.1%	-4.0%	-16.5%
CC(C)CC(=O)/C(=C/c1ccc(N(C)C)cc1)n1cncn1	-7.1%	23.6%	?	10.7%	0.9%	3.6%
Cc1ccc(C)c(NC(=O)Cn2c(=O)nc(-c3ccccc3)c3ccccc32)c1	5.5%	1.1%	.	.	-19.6%	-1.7%
CCN(C)C1CN(Cc2cn(Cc3cccc(C(F)(F)F)c3)nn2)S(=O)(=O)C1 (configuration not stated)	0.3%	.	18.5%	6.0%	-28.8%	.
Cc1c(C)c(C)c2[nH]c(-c3ccc4c(c3)OCO4)nc2c1C	?	?	?	-22.8%	18.4µM*	-88.5%
O=C(COc1ccc(F)cc1)Nc1ccc2c(c1)OCCO2	?	2.1%	2.3%	1.6%	-4.8%	-12.2%
CC(=O)CCS(=O)(=O)c1ccc(NC(C)=O)cc1	13µM*	?	?	?	18.4µM*	-44.6%
Cc1cc(C)cc(C(O)c2ncc(-c3ccccc3C(F)(F)F)[nH]2)c1 (configuration not stated)	?	6.8%	3.6%	4.0%	?	-12.0%
COCCn1c(SCc2cccc(F)c2)nc2cc(C(=O)OC)ccc2c1=O	20.6µM*	5.1%	5.9%	11.2%	?	13.3%
Cc1ccc2nc(Cl)c(C3CC(c4ccco4)=NN3C(=O)CCCC(=O)O)cc2c1 (configuration not stated)	-8.9%	-1.4%	-19.6%	-4.5%	-19.9%	-12.1%
CCOC(=O)/C(C#N)=C1/C(=O)N(Cc2ccccc2)c2ccccc21	7.31µM*	-17.7%	-3.5%	-13.8%	5.17µM*	-19.8%
CCC(C)C(=O)Nc1nc(-c2ccc3c(c2)NC(=O)CO3)cs1 (configuration not stated)	?	-0.2%	-9.7%	-8.1%	18.4µM*	2.2%
Cc1cc(Sc2nnc(/N=C/N(C)C)s2)c2ccccc2n1	5.8µM*	8.91µM*	14.6µM*	18.4µM*	7.31µM*	11.2µM*
COc1ccccc1N1C(=O)CC(Sc2ccccc2N)C1=O (configuration not stated)	-17.6%	13.5%	-0.7%	-3.8%	?	10.5%
NCC/C=C1/c2ccccc2CSc2ccccc21	25.1µM*	?	14.1µM*	?	35.5µM*	15.8µM*
CCCNC(=O)c1onc(CSc2ccc(Cl)cc2)c1C(=O)NC(C)C	?	11.1%	0.0%	-1.6%	-13.3%	18.1%
CNS(=O)(=O)c1ccc(NCC2COc3ccccc3O2)c([N+](=O)[O-])c1 (configuration not stated)	?	0.0%	-16.4%	-13.5%	?	-10.6%
COc1ccc2c(c1)CC(C(=O)N1CCC(C(N)=O)CC1)CO2 (configuration not stated)	-8.9%	-4.8%	.	.	-15.2%	-1.9%
O=S1(=O)N=C(c2ccccc2)C=C(c2ccccc2)N1	7.9%	-9.0%	3.4%	8.7%	15.4%	-12.0%
CCc1nc2c(OCCOc3ccc(F)cc3)cccn2c1N(C)C(=O)CC(C)C	16.4µM*	?	-0.1%	2.6%	10.3µM*	-27.8%
SMILES	DT40 TDP1 CPT	TGFb inhibitor	HT1080-NT tox	HT1080 IDH1KD tx	TDP1 cell noCPT	HepG2 viability
Cc1ccc(Nc2nc(N)nc(CN3CCN(Cc4ccc5c(c4)OCO5)CC3)n2)c(C)c1	?	-7.1%	-21.8%	-1.6%	?	-26.6%
O=C(c1ccco1)N1CCN(C(=O)c2ccc(-c3cccc(C(F)(F)F)c3)o2)CC1	?	-10.4%	-28.7%	-21.7%	20.6µM*	-1.7%
CNC(C)C#Cc1ccc2c(=O)c3cc(C)c(C)cc3oc2c1 (configuration not stated)	?	?	-12.2%	1.2%	29.1µM*	-4.5%
CC(C)c1nc2c(c(=O)c3ccccc3n2C)c(=O)n1-c1ccc(F)cc1	14.6µM*	-8.6%	-0.3%	-3.7%	11.6µM*	-7.6%
CCC(CC)C(=O)Nc1ccc2nc(SCc3ccccc3)sc2c1	16.4µM*	-2.0%	.	.	16.4µM*	-17.8%
Cc1ncc2c(c1CNS(=O)(=O)N(C)C)CCN(C(=O)c1ccc(-c3ccc(F)cc3)cc1)C2	7.6%[9.04 µM]	.	.	.	?	.
O=[N+]([O-])c1ccc(Sc2ncccn2)c([N+](=O)[O-])c1	0.82µM*	?	29.1µM*	13µM*	0.92µM*	20µM*
Cc1nc(N2CCN(C(=O)c3ccco3)CC2)c2oc3ccccc3c2n1	14.6µM*	2.2%	?	?	20.6µM*	-9.4%
COC(=O)C1=C(C)NC(=S)NC1c1ccc(-c2cc(Cl)ccc2Cl)o1 (configuration not stated)	6.51µM*	?	?	?	5.8µM*	-9.8%
O=C(NCc1ccccc1Cl)C(=O)NCC(c1cccs1)S(=O)(=O)c1ccccc1 (configuration not stated)	14.6µM*	?	.	.	18.4µM*	-10.5%
COc1ccc(NC(=O)c2sccc2SCc2cccc(C(F)(F)F)c2)cc1	?	?	?	8.91µM*	?	-29.1%
